Experimental data published in PubChem BioAssay (Tox21).
Calls of active or inactive are those of the source. Calls come from the whole dose curve; as a rule, active = well fitted curve in the direction sought with a large enough effect in the repeat runs; inconclusive = weak or mixed curves; inactive = flat fitted curve, though single readings scatter.

Assay: qHTS assay to test for compound auto fluorescence at 535 nm (green) in HepG2 cell free culture (AID 720686)
Conditions: Cell-free medium, green autofluorescence 485/535 nm; series mostly up to 91.3 µM
Description: U.S. Tox21 Program National Center for Advancing Translational Sciences [NCATS] NIH Chemical Genomics Center [NCGC] U.S. Environmental Protection Agency [EPA] National Institutes of Environmental Health Sciences [NIEHS] National Toxicology Program [NTP] U.S. Food and Drug Administration [FDA] Tox21 Assay Overview: Compound auto fluorescence often interferes with screening of the compound library against various biological targets and signaling pathways. Some of these compounds may have fluorophoric properties. Such properties may interfere with the assay outputs resulting in false positives and/or negatives. To decrease such complications and ensure the compound activities are relevant in terms of biological response, the Tox21 10K compound library was screened for auto fluorescence. From the fluorophores used as reporter signals in our screening assays, the auto fluorescence equivalencies of compounds against three fluorophores have been evaluated: Triamterene, Fluorescein and Rose Bengal sodium for blue, green and red fluorescence, respectively. The fluorescence intensities were measured using Excitation/Emission wavelengths at 405/460nm, 485/535nm and 540/590nm for blue, green and red labels, respectively. This assay includes the green fluorescence data.
Tox21 Assay Protocol Summary: 5 uL of culture medium (MEM containing 10% FBS) per well was dispensed into black wall/clear bottom 1536-well plates using a Multidrop Combi Dispenser (ThermoFisher Scientific, Waltham, MA). After 23 nL compound or DMSO vehicle was transferred into assay plate by a pintool work station (Kalypsys, San Diego, CA), fluorescence intensities in the assay plates were measured by an Envision (PerkinElmer, Shelton, CT) plate reader using three labels for measuring blue, green and red fluorescence at […] 460, 535 and 590nm respectively.

Q: With `Clc1ccccn1` as the molecule, how does the outcome read?
A: inactive

Q: Which outcome does the source give for `CC(=O)CCC=C(C)C` here?
A: inactive

Q: With `C[C@]12CC[C@@H]3c4ccc(O)cc4CC[C@H]3[C@@H]1C[C@@H](O)[C@@H]2O` as the molecule, how does the outcome read?
A: inactive

Q: Which outcome does the source give for `CN(C)c1ccc(Cc2ccc(N(C)C)cc2)cc1` here?
A: inactive

Q: With `O=C1C(c2[nH]c3ccccc3c2O)=Nc2ccccc21` as the molecule, how does the outcome read?
A: inactive

Q: With `CCNc1ccccc1` as the molecule, how does the outcome read?
A: inactive

Q: With `O=C(O)c1ccccc1C(=O)O` as the molecule, how does the outcome read?
A: inactive

Q: Which outcome does the source give for `CC(=O)Oc1ccc(C)cc1` here?
A: inactive

Q: For `C=C(C)CNCC`, which outcome is on record?
A: inactive

Q: With `CC1(C)NC(=O)NC1=O` as the molecule, how does the outcome read?
A: inactive

Q: Which outcome does the source give for `O=C(O)Cn1c(=O)n(Cc2ccc(Br)cc2F)c(=O)c2ccc(Cl)cc21` here?
A: inactive

Q: For `CC1(C)OC[C@@H]2O[C@@]3(C(=O)O)OC(C)(C)O[C@H]3[C@@H]2O1`, which outcome is on record?
A: inactive

Q: With `Nc1nc(N)nc(-c2ccccc2)n1` as the molecule, how does the outcome read?
A: inactive

Q: Which outcome does the source give for `CC(C)OP(=O)(CP(=O)(OC(C)C)OC(C)C)OC(C)C` here?
A: inactive

Q: With `CCOC(=O)c1ccc(N)cc1` as the molecule, how does the outcome read?
A: inactive

Q: Which outcome does the source give for `COc1ccc(OC)cc1` here?
A: inactive

Q: Which outcome does the source give for `CN1C(=O)CC[C@H]1c1cccnc1` here?
A: inactive

Q: Which outcome does the source give for `CCCCCCO` here?
A: inactive

Q: For `CCOC(=O)n1ccn(C)c1=S`, which outcome is on record?
A: inactive

Q: Which outcome does the source give for `CCCCCCCCCCN` here?
A: inactive

Q: With `CCCCCCCC=O` as the molecule, how does the outcome read?
A: inactive

Q: For `C=CC(C)CCCC(C)(C)O` (stereo not given), which outcome is on record?
A: inactive

Q: With `CCNc1cccc(C)c1` as the molecule, how does the outcome read?
A: inactive

Q: With `CCCCCCCO` as the molecule, how does the outcome read?
A: inactive

Q: Which outcome does the source give for `c1ccc2c(c1)Cc1ccccc1-2` here?
A: inactive

Q: With `O=C1c2ccccc2CCc2ccccc21` as the molecule, how does the outcome read?
A: inactive

Q: Which outcome does the source give for `CCCCOC(=O)c1ccc(N)cc1` here?
A: inactive

Q: Which outcome does the source give for `N[C@H](Cc1c[nH]c2ccccc12)C(=O)O` here?
A: inactive

Q: For `c1ccc(Oc2ccccc2)cc1`, which outcome is on record?
A: inactive

Q: For `OC1C(O)C(O)C(O)C(O)C1O` (stereo not given), which outcome is on record?
A: inactive

Q: Which outcome does the source give for `CC(C)c1cccc(C(C)C)c1` here?
A: inactive

Q: With `CCOCC(=O)O` as the molecule, how does the outcome read?
A: inactive

Q: With `COCCOC(=O)c1ccccc1C(=O)OCCOC` as the molecule, how does the outcome read?
A: inactive

Q: With `CC(C)OC(=O)COc1ccc(Cl)cc1Cl` as the molecule, how does the outcome read?
A: inactive

Q: With `CC(=O)OCCOC(C)=O` as the molecule, how does the outcome read?
A: inactive

Q: Which outcome does the source give for `CC1(C)CC(N)CC(C)(CN)C1` (stereo not given) here?
A: inactive

Q: Which outcome does the source give for `C=C(C)[C@H]1CC=C(C)C(=O)C1` here?
A: inactive

Q: For `CC(C)CCCCCCCOC(=O)CCCCC(=O)OCCCCCCCC(C)C`, which outcome is on record?
A: inactive

Q: With `CC(C)CC(C)O` (stereo not given) as the molecule, how does the outcome read?
A: inactive

Q: With `O=[N+]([O-])c1ccc2nc[nH]c2c1` as the molecule, how does the outcome read?
A: inactive
